Measurements from PubChem BioAssay (EPA / NIEHS).
The source made the active and inactive calls. The calls were made as follows: active = hit-call score of the fitted dose curve at least 0.9, where 1 is the maximum; inactive = score below 0.9.

Tests used:
Conditions in all cases: mRNA level, 48 h; actives raise or lower the signal
[1] = read-out: Cyclin D1 (CCND1), CCND1 (gene 595); experiment: LTEA_HepaRG_CCND1: Life Technologies and Expression Analysis (LTEA) Assay for Cyclin D1 (CCND1) using HepaRG (AID 2283451);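 as to AC50: differentiated human HepaRG liver cells in serum-free induction medium; TaqMan qRT-PCR transcript level normalised to ACTB GAPDH and POLR2A housekeeping genes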
Summary of the method: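 HepaRG plated 48 h, medium switched to serum-free induction medium, chemicals added in duplicate (top 100 uM, half-log steps, 0.5% DMSO) for 48 h, cells lysed, RNA measured by TaqMan qRT-PCR.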

[2] = read-out: catalase (CAT), CAT (gene 847); experiment: LTEA_HepaRG_CAT: Life Technologies and Expression Analysis (LTEA) Assay for catalase (CAT) using HepaRG (AID 2283452)
Summary of the method: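 Differentiated HepaRG cells in serum-free induction medium were dosed 48 h in duplicate, eight half-log concentrations from 100 uM in 0.5% DMSO. Transcript measured by TaqMan qRT-PCR, normalised to ACTB/GAPDH/POLR2A, fitted bidirectionally against DMSO.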

[3] = read-out: flavin-containing dimethylaniline monooxygenases 3 (FMO3), FMO3 (gene 2328); experiment: LTEA_HepaRG_FMO3: Life Technologies and Expression Analysis (LTEA) Assay for flavin-containing dimethylaniline monooxygenases 3 (FMO3) using HepaRG (AID 2283453);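 as to AC50: differentiated human HepaRG liver cells in serum-free induction medium; FMO3 transcript by TaqMan qRT-PCR normalized to ACTB GAPDH and POLR2A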
Summary of the method: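 FMO3 transcript quantified by TaqMan qRT-PCR against three housekeeping genes after 48 h chemical exposure of HepaRG cells. Eight-point half-log series, top 100 uM, 0.5% DMSO vehicle; phenobarbital 1mM induction control; up- or down-regulation fitted.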

[4] = read-out: Cytochrome P450 (CYP1A1), CYP1A1 (gene 1543); experiment: LTEA_HepaRG_CYP1A1: Life Technologies and Expression Analysis (LTEA) Assay for Cytochrome P450 (CYP1A1) using HepaRG (AID 2283454)
Summary of the method: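 HepaRG, 48 h post-plating switched to serum-free induction medium; 8-pt conc-response (top 100 uM, half-log, 0.5% DMSO), duplicates, 48 h. Lysis in RLT, TaqMan qRT-PCR for CYP1A1; gain or loss vs DMSO.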

[5] = read-out: CFLAR gene, CFLAR (gene 8837); experiment: LTEA_HepaRG_CFLAR: Life Technologies and Expression Analysis (LTEA) Assay for CFLAR gene using HepaRG (AID 2283455)
Summary of the method: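 Gain- or loss-of-signal changes in CFLAR transcript were fitted bidirectionally relative to 0.5% DMSO. Cells (HepaRG, duplicate wells) were dosed for 48 h across eight half-log concentrations topping at 100 uM; quantitation by TaqMan qRT-PCR.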

[6] = read-out: Forkhead box O1 (FOXO1), FOXO1 (gene 2308); experiment: LTEA_HepaRG_FOXO1: Life Technologies and Expression Analysis (LTEA) Assay for Forkhead box O1 (FOXO1) using HepaRG (AID 2283456)
Summary of the method: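 Using one lot of HepaRG hepatic cells kept in 0.5% DMSO, the team applied test chemicals in duplicate, half-log dilutions from 100 uM, for 48 h. Expression, normalised to ACTB/GAPDH/POLR2A, was compared with vehicle in either direction.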

[7] = read-out: growth arrest and DNA damage 45 (GADD45A), GADD45A (gene 1647); experiment: LTEA_HepaRG_GADD45A: Life Technologies and Expression Analysis (LTEA) Assay for growth arrest and DNA damage 45 (GADD45A) using HepaRG (AID 2283458)
Summary of the method: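 GADD45A expression was measured by TaqMan qRT-PCR against three housekeeping genes (ACTB, GAPDH, POLR2A) after 48 h treatment of HepaRG cells. Eight-point half-log series up to 100 uM in 0.5% DMSO, run in duplicate.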

[8] = read-out: Forkhead box O3 (FOXO3), FOXO3 (gene 2309); experiment: LTEA_HepaRG_FOXO3: Life Technologies and Expression Analysis (LTEA) Assay for Forkhead box O3 (FOXO3) using HepaRG (AID 2283459)
Summary of the method: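 Gene-expression endpoint: FOXO3 transcript level by qRT-PCR in HepaRG cultures treated 48 h with chemicals up to 100 uM (half-log, 0.5% DMSO vehicle).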

[9] = read-out: ABC Transporter (ABCB1), ABCB1 (gene 5243); experiment: LTEA_HepaRG_ABCB1: Life Technologies and Expression Analysis (LTEA) Assay for ABC Transporter (ABCB1) using HepaRG (AID 2283460)
Summary of the method: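 Human liver HepaRG line treated 48 h with up to 100 uM compound (eight half-log points, 0.5% DMSO); ABCB1 mRNA change fitted bidirectionally against DMSO controls.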

[10] = read-out: growth arrest and DNA damage 45 (GADD45B), GADD45B (gene 4616); experiment: LTEA_HepaRG_GADD45B: Life Technologies and Expression Analysis (LTEA) Assay for growth arrest and DNA damage 45 (GADD45B) using HepaRG (AID 2283461)
Summary of the method: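 HepaRG, ~100,000 cells/well, 48 h plating; serum-free induction medium; cpd 100 uM top, half-log x8, 0.5% DMSO, duplicate, 48 h; lysis in RLT, RNA isolation, qRT-PCR; norm ACTB/GAPDH/POLR2A; bidirectional fit vs DMSO.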

[11] = read-out: ABC Transporter (ABCC3), ABCC3 (gene 8714); experiment: LTEA_HepaRG_ABCC3: Life Technologies and Expression Analysis (LTEA) Assay for ABC Transporter (ABCC3) using HepaRG (AID 2283462)
Summary of the method: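 Human HepaRG, 48 h dosing, 8-pt half-log series from 100 uM, 0.5% DMSO vehicle, duplicates. ABCC3 mRNA by TaqMan qRT-PCR, housekeeping-normalized; bidirectional curve fit vs DMSO.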

[12] = read-out: ABC Transporter (ABCB11), ABCB11 (gene 8647); experiment: LTEA_HepaRG_ABCB11: Life Technologies and Expression Analysis (LTEA) Assay for ABC Transporter (ABCB11) using HepaRG (AID 2283463)
Summary of the method: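 Using HepaRG cultures held in 0.5% DMSO, chemicals were tested at half-log dilutions from 100 uM for 48 h. Induction or suppression of ABCB11 mRNA, normalized to ACTB, GAPDH and POLR2A, was fitted bidirectionally against vehicle.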

[13] = read-out: ABC Transporter (ABCC2), ABCC2 (gene 1244); experiment: LTEA_HepaRG_ABCC2: Life Technologies and Expression Analysis (LTEA) Assay for ABC Transporter (ABCC2) using HepaRG (AID 2283464)
Summary of the method: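 HepaRG, 48 h post-plating; serum-free induction medium; cpd 8-pt, 100 uM top, half-log, 0.5% DMSO, duplicate, 48 h. Readout: ABCC2 mRNA by qRT-PCR, norm. ACTB/GAPDH/POLR2A. Bidirectional fit vs DMSO baseline.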

[14] = read-out: Broad substrate specificity ATP-binding cassette transporter ABCG2 (Homo sapiens) (UniProt Q9UNQ0); experiment: LTEA_HepaRG_ABCG2: Life Technologies and Expression Analysis (LTEA) Assay for ABC Transporter (ABCG2) using HepaRG (AID 2283465)
Summary of the method: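 Gene expression of ABCG2 in HepaRG liver cells is quantified by qRT-PCR following 48 h exposure across an eight-point series topping at 100 uM. Values come from bidirectional fitting relative to DMSO vehicle.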

[15] = read-out: ATP-citrate lyase (ACLY), ACLY (gene 47); experiment: LTEA_HepaRG_ACLY: Life Technologies and Expression Analysis (LTEA) Assay for ATP-citrate lyase (ACLY) using HepaRG (AID 2283466)
Summary of the method: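 ACLY expression changes in human HepaRG liver cells are quantified by qRT-PCR after 48 h exposure to test chemicals (maximum 100 uM, half-log steps). Values are fitted in both directions relative to 0.5% DMSO vehicle.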

[16] = read-out: Peroxisomal acyl-coenzyme A oxidase 1 (ACOX1) gene, ACOX1 (gene 51); experiment: LTEA_HepaRG_ACOX1: Life Technologies and Expression Analysis (LTEA) Assay for Peroxisomal acyl-coenzyme A oxidase 1 (ACOX1) gene using HepaRG (AID 2283467)
Summary of the method: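 Human HepaRG hepatic cultures, 48 h treatment with test chemicals up to 100 uM. ACOX1 expression read by qRT-PCR relative to 0.5% DMSO vehicle.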

[17] = read-out: Alkaline Phosphatase, Placental (ALPP) gene, ALPP (gene 250); experiment: LTEA_HepaRG_ALPP: Life Technologies and Expression Analysis (LTEA) Assay for Alkaline Phosphatase, Placental (ALPP) gene using HepaRG (AID 2283468);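 as to AC50: differentiated human HepaRG liver cells in serum-free induction medium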
Summary of the method: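 HepaRG, 48 h plating then 48 h dosing, serum-free induction medium, 0.5% DMSO. 8 conc, half-log, max 100 uM, duplicates. Endpoint: ALPP transcript by qRT-PCR, housekeeping-normalized; gain or loss fitted vs DMSO.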

[18] = read-out: Bcl-2 (BAD) gene, BAD (gene 572); experiment: LTEA_HepaRG_BAD: Life Technologies and Expression Analysis (LTEA) Assay for Bcl-2 (BAD) gene using HepaRG (AID 2283469)
Summary of the method: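 Activity values reflect up- or down-regulation of BAD mRNA in human HepaRG hepatic cells treated 48 h in serum-free medium, with eight-point half-log dosing capped at 100 uM and 0.5% DMSO vehicle.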

[19] = read-out: Bcl-2 (BAX) gene, BAX (gene 581); experiment: LTEA_HepaRG_BAX: Life Technologies and Expression Analysis (LTEA) Assay for Bcl-2 (BAX) gene using HepaRG (AID 2283470)
Summary of the method: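 Gene expression measured by Fluidigm qRT-PCR with three housekeeping genes for normalisation. HepaRG cells, plated 48 h beforehand, treated 48 h at up to 100 uM (8-point, half-log) in 0.5% DMSO. Bidirectional fitting versus DMSO.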

Measured: AC50

Chain of Broad substrate specificity ATP-binding cassette transporter ABCG2 (Homo sapiens) (Q9UNQ0 whole entry, looked up): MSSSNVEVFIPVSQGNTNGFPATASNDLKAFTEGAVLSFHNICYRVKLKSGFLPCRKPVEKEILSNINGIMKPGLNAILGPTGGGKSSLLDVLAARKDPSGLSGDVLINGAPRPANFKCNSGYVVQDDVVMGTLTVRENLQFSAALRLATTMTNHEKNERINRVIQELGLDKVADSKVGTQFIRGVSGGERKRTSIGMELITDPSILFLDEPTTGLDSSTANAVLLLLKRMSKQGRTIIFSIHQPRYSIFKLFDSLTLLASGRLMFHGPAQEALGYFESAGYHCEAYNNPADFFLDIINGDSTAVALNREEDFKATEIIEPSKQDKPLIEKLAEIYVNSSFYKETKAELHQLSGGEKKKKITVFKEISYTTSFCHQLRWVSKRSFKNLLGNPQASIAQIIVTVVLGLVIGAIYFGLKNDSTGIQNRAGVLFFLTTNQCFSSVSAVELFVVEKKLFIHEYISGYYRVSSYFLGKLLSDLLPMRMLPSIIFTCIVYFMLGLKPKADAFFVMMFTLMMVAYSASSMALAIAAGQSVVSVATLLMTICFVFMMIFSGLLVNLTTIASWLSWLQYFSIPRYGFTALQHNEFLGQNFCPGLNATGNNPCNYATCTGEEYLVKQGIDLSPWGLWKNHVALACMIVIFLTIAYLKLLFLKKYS

COc1ccc2cc(S(=O)(=O)N[C@H](CC(=O)N[C@H](Cc3ccc(CN4[C@H](C)CCC[C@@H]4C)cc3)C(=O)N(C)C(C)C)c3ccc4c(c3)OCO4)ccc2c1
inactive: [1] | [8] | [14] | [15] | [18]
active: [2] 17.7 µM | [3] 17.3 µM | [4] 24.4 µM | [5] 15.1 µM | [6] 25.2 µM | [7] 25.9 µM | [9] 23.1 µM | [10] 47.8 µM | [11] 11.2 µM | [12] 24.2 µM | [13] 16.2 µM | [16] 20.3 µM | [17] 0.741 µM | [19] 81.8 µM

COc1cccc([C@H](O)C2CCN(CCc3ccc(F)cc3)CC2)c1OC
active: [4] 54.5 µM | [12] 26.6 µM | [15] 80.7 µM | [17] 9.92 µM
inactive: all other assays above

CCCCCCCC[Si](OCC)(OCC)OCC
inactive: all assays above

CO[C@H]1/C=C/O[C@@]2(C)Oc3c(C)c(O)c4c(O)c(c(/C=N/N5CCN(C)CC5)c(O)c4c3C2=O)NC(=O)/C(C)=C\C=C\[C@H](C)[C@H](O)[C@@H](C)[C@@H](O)[C@@H](C)[C@H](OC(C)=O)[C@@H]1C
active: [4] 31.2 µM | [9] 0.442 µM | [13] 0.344 µM | [17] 31.2 µM
inactive: all other assays above

Cc1cc2c(cc1C(F)(F)F)N(C(=O)Nc1ccc(Oc3cccnc3C)nc1)CC2
inactive: [1] | [8] | [9] | [10] | [13] | [15] | [18] | [19]
active: [2] 46 µM | [3] 46 µM | [4] 3.67 µM | [5] 72.6 µM | [6] 80.9 µM | [7] 78.1 µM | [11] 11.6 µM | [12] 3.86 µM | [14] 11 µM | [16] 46 µM | [17] 15.8 µM

CC(C)(C)c1csc(-c2cc3cc(OCc4ccccc4CC(=O)O)ccc3o2)n1
active: [1] 50 µM | [2] 28.3 µM | [3] 73.5 µM | [4] 12.2 µM | [5] 73.5 µM | [6] 81.3 µM | [9] 79 µM | [10] 42.6 µM | [12] 15.8 µM | [13] 93.8 µM | [14] 15.8 µM | [15] 87.4 µM | [16] 72.1 µM | [17] 24.4 µM
inactive: [7] | [8] | [11] | [18] | [19]

CCN(Cc1cccc(S(=O)(=O)O)c1)c1ccc(C(=C2C=CC(=[N+](CC)Cc3cccc(S(=O)(=O)O)c3)C=C2)c2ccccc2S(=O)(=O)[O-])cc1
active: [4] 32.2 µM
inactive: all other assays above

c1ccc2ccccc2c1
inactive: all assays above

C[C@]12CC[C@@H]3c4ccc(O)cc4CC[C@H]3[C@@H]1CC[C@H]2O
active: [4] 18.5 µM | [12] 69 µM | [14] 5.42 µM | [17] 50 µM
inactive: all other assays above

CC(C)(C)c1cc(/C=C2\SC(N)=NC2=O)cc(C(C)(C)C)c1O
active: [1] 39.3 µM | [2] 16.5 µM | [3] 23.9 µM | [5] 27.5 µM | [10] 35.5 µM | [11] 50 µM | [12] 24.6 µM | [13] 27.6 µM | [15] 82 µM | [16] 26.1 µM
inactive: [4] | [6] | [7] | [8] | [9] | [14] | [17] | [18] | [19]

CCCCCCCCOc1ccc(C(=O)c2ccccc2)c(O)c1
active: [4] 50 µM
inactive: all other assays above

COCC(C)OCC(C)OCC(C)O (configuration not stated)
inactive: all assays above

Cc1occc1C(=O)Nc1ccc(C(=O)N2CCC(F)(F)/C(=C\C(=O)N3CCC(N4CCCCC4)CC3)c3ccccc32)cc1
active: [1] 39.9 µM | [2] 31.2 µM | [3] 44 µM | [4] 16.8 µM | [5] 31.2 µM | [11] 47 µM | [12] 44.5 µM | [15] 53.2 µM | [16] 31.2 µM | [17] 46.7 µM
inactive: [6] | [7] | [8] | [9] | [10] | [13] | [14] | [18] | [19]
